Compounds with a hit are over-represented: about 31% of the library has one in this group of screens.
PLAP act = activates human placental alkaline phosphatase. activation fold at 20 µM. purified PLAP enzyme, luminescent substrate read-out; hits give high values. P05187. AID 696. 1.2% of 96,000 active; in the data active = activation fold above about 2
Target sequence (P05187 whole entry, looked up): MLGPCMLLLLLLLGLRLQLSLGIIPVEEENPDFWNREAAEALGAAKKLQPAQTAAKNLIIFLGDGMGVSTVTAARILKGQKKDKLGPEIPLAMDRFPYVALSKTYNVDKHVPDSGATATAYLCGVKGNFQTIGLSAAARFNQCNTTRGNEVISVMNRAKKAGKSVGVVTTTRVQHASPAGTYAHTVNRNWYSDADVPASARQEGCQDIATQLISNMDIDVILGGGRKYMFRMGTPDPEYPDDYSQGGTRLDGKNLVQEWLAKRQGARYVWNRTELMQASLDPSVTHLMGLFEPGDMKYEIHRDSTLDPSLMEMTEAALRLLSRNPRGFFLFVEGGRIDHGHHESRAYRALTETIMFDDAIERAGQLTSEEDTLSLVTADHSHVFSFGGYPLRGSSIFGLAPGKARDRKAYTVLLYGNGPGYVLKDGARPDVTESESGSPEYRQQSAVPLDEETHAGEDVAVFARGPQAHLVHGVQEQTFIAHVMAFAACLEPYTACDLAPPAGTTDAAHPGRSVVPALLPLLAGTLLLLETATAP
CYP2C9 inh = blocks human cytochrome P450 2C9 | P11712 | CYP2C9 Supersomes, luciferin-H conversion, luminescence | inhibition, % at 5 µM | 20% of 96,000 active | AID 777;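 active = blocking of liver enzyme CYP2C9 beyond about 50% at 5 µM, limit read from the data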
CYP2C19 inh = inhibitors of human CYP2C19; CYP2C19 Supersomes, luciferin-H EGE luminescence, 30 min; inhibition, % at 5 µM; 21% of 96,000 active;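 active = CYP2C19 inhibition above a set limit at 5 µM in the primary screen, cut at about 50% in these data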;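 also: plate controls were negative control wells for no effect and 2.5 mM tranylcypromine positive control for full effect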
CYP2C19 activ = cytochrome P450 2C19 (human) activation. AID 1025. P33261. activation factor at 5 µM. 96,000 tested, under 10 active. recombinant CYP2C19, luciferin-H EGE luminescence; hits give high values; 0 = fully inhibited enzyme, 1 = untreated enzyme;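 active = activation factor of at least 2 at 5 µM in the primary screen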;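 also: 0 = wells with 2.5 mM tranylcypromine and 1 = vehicle-only wells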
CYP2C9 activ = activators of human CYP2C9; recombinant CYP2C9, luciferin-H conversion, luminescence; hits give high values; factor 1 = untreated enzyme, 0 = blocked; activation factor at 5 µM; 1.4% of 96,000 active; AID 1024;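 active = activation factor of 2 or more for CYP2C9 at a 5 µM dose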;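 also: 0 = sulfaphenazole-blocked wells and 1 = vehicle-only wells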
* marks the source's active call; other numbers are inactive results.

SMILES | PLAP act | CYP2C9 inh | CYP2C19 inh | CYP2C19 activ | CYP2C9 activ
CC(C)(C#N)NC(=O)c1ccco1 | 1 | 3.8 | -3.1 | 1 | 1
CN(C)CCOCCSc1ccc(Cl)cc1 | 0.9 | 6.4 | 13.1 | 0.9 | 0.9
CCOc1ccccc1N(CC(=O)NCc1ccc(OC)cc1)S(C)(=O)=O | 1.6 | 62.2* | 88.9* | 0.1 | 0.4
Cc1cccc(NCc2nc3ccccc3n2C)c1 | 1.1 | 9.1 | 46.2 | 0.5 | 0.9
O=C(Nc1ccccc1)C1CCN(c2nccs2)CC1 | 0.9 | 29.7 | 84.9* | 0.2 | 0.7
O=S(=O)(c1ccc(Cl)cc1)N1CCCC1c1nc(-c2cccc(Cl)c2)no1 (stereo not drawn) | 0.9 | 25.8 | 6.7 | 0.9 | 0.7
C/C(=C\C(=O)c1ccc(Br)cc1)NCc1ccc(C)cc1 | 0.7 | 22.4 | 10.1 | 0.9 | 0.8
CN(C)c1ncnc2c1NC1=C(S2)C(=NCCCC(=O)O)CC(C)(C)C1 | 2* | -1.8 | -4.0 | 1 | 1
O=C(Nc1ccc2c(c1)OC1(CCCC1)O2)C1CC1 | 0.9 | 63.9* | 88.2* | 0.1 | 0.4
CC(c1ccco1)N(C(=O)C12CC3(C)CC(C)(CC(C)(C3)C1)C2)c1ccccn1 (stereo not drawn) | 1.1 | 1.4 | 12.3 | 0.9 | 1
COC(=O)c1ccc(N2CCN(S(=O)(=O)c3ccc(Br)cc3)CC2)c([N+](=O)[O-])c1 | 1.2 | 38.6 | 30.3 | 0.7 | 0.6
COc1ccc(OC)c(NC(=O)C(Sc2ccccc2)c2ccccc2)c1 (stereo not drawn) | 1.1 | 7.3 | 56.1* | 0.4 | 0.9
CCc1ccccc1-n1c(SCC(=O)Nc2ccc3c(c2)OCCO3)nc2[nH]ncc2c1=O | 1.9 | 61.3* | 53.9* | 0.5 | 0.4
COc1cc(C(=O)NC(=S)Nc2cccc(-c3cc4ccccc4oc3=O)c2)cc(OC)c1OC | 1.2 | 68.3* | 21.6 | 0.8 | 0.3
Cn1c(=O)oc2cc(S(=O)(=O)N3CCC(C(=O)NCc4ccc(F)cc4)CC3)ccc21 | 0.9 | -32.9 | 8.9 | 0.9 | 1.3
COc1ccccc1-c1c(NC(=O)c2ccco2)n(-c2ccccc2)nc(C)c1=O | 0.9 | 9.2 | 9.6 | 0.9 | 0.9
C/C(NCc1cccnc1)=C(\C#N)C(=O)NCc1ccccc1 | 1 | 23.3 | 81.9* | 0.2 | 0.8
OCCN(CCO)c1ncnc2c1oc1ccc(Br)cc12 | 1.2 | 25.4 | -9.4 | 1.1 | 0.7
CC(C)C(=O)N(c1ccc2oc(=O)sc2c1)S(=O)(=O)c1cccs1 | 0.9 | 60.7* | 96.9* | 0 | 0.4
CCC(=NC(C)c1ccccc1)c1c(O)n(C)c(=O)n(C)c1=O (stereo not drawn) | 1.2 | 55.6* | 67.8* | 0.3 | 0.4
CCOCCCNC(=O)C(NC(=O)CNC(C)=O)c1ccc(C)cc1 (stereo not drawn) | 1.1 | -19.0 | -24.0 | 1.2 | 1.2
COCc1nnc(NS(=O)(=O)c2c(C)cc(C)cc2C)s1 | 1.1 | 84.4* | 4.6 | 1 | 0.2
CCCOc1ccc2oc(=O)c3c(c2c1)CCCN3C(=O)CN1CCc2ccccc2C1 | 1.6 | 63.9* | 88.8* | 0.1 | 0.4
CC1(C)Cc2c(c(N3CCOCC3)nc3snc(NC(=O)c4ccccc4)c23)CO1 | 1.1 | 88.1* | 6.0 | 0.9 | 0.1
CCCn1nc(C(=O)NCCc2ccc(S(N)(=O)=O)cc2)c2ccccc2c1=O | 1.1 | 35.9 | -14.3 | 1.1 | 0.6
SMILES | PLAP act | CYP2C9 inh | CYP2C19 inh | CYP2C19 activ | CYP2C9 activ
Cc1cnc(NC(=O)CSc2nnc(-c3cccs3)n2C)s1 | 0.9 | 12.3 | 23.9 | 0.8 | 0.9
CC1CC(C)CN(Cc2nc3c(c(=O)n(C)c(=O)n3C)n2CCN2CCOCC2)C1 (stereo not drawn) | 1.5 | 18.7 | 7.1 | 0.9 | 0.8
COc1ccc(Cl)cc1S(=O)(=O)N1CCN(C(=O)COc2ccccc2)CC1 | 0.9 | -60.4 | 61.8* | 0.4 | 1.6
c1ccc(C2(c3ccccc3)OCC(Cn3cncn3)O2)cc1 (stereo not drawn) | 0.9 | 51.9* | 66.4* | 0.3 | 0.5
c1ccc(-c2nn3c(Cn4cnc5ccccc54)nnc3s2)cc1 | 1 | 12.9 | 78.8* | 0.2 | 0.9
CCCS(=O)(=O)C(=C(Nc1ccc(OC)cc1)Nc1ccc(OC)cc1)S(=O)(=O)CCC | 1 | -4.9 | -14.6 | 1.1 | 1
Cc1occc1-c1nnc(SCC(=O)NCc2ccc3c(c2)OCO3)n1CC(C)C | 1 | 15.6 | 20.9 | 0.8 | 0.8
CCCc1nnc(NC(=O)Cn2cnc3ccccc3c2=O)s1 | 1 | 5.9 | -1.1 | 1 | 0.9
COC(=O)C1=C(C)N(CC2CCCO2)C(=O)C1 (stereo not drawn) | 0.9 | 24.5 | 16.7 | 0.8 | 0.8
COc1ccc(-n2c(SCC(=O)N3CCN(c4ccccc4)CC3)nc3c(c2=O)SCC3)cc1 | 1.6 | 69.7* | 57.0* | 0.4 | 0.3
COc1ccc(OC)c(N(CC(=O)NCCSc2ccccc2)S(C)(=O)=O)c1 | 1.5 | 89.6* | 93.7* | 0.1 | 0.1
O=C(CN1C(=O)C2CC=C(Cl)CC2C1=O)Nc1ccc(C(=O)O)cc1 (stereo not drawn) | 1.2 | -14.1 | -7.6 | 1.1 | 1.1
CCCCCCCCCOC(=O)C(CC(=O)O)N1CCOCC1 (stereo not drawn) | 2* | 77.0* | 3.9 | 1 | 0.2
C=CCn1c(SCC(=O)Nc2cccc(C)c2)nnc1-c1cnccn1 | 1.5 | 53.2* | 95.6* | 0 | 0.5
COCCCNC(=O)COc1ccc(-c2nccc(-c3ccccn3)n2)cc1 | 1.2 | 40.4 | 37.3 | 0.6 | 0.6
CCCC(c1nnnn1C1CCCC1)N1CCN(c2ccccc2F)CC1 (stereo not drawn) | 1.5 | 97.2* | 79.5* | 0.2 | 0
CCOc1ccc(NC(=O)CN2CCN(CC(=O)Nc3cc(OC)cc(OC)c3)CC2)cc1 | 1.7 | 59.0* | 48.0 | 0.5 | 0.4
COC(=O)c1cc(Br)c(=O)n(CCN2CCCCC2)c1 | 1 | 2.0 | -1.3 | 1 | 1
O=C(c1ccc(S(=O)(=O)N2CCCCCC2)cc1)N1CCN(c2ccccn2)CC1 | 1.7 | 69.4* | 7.5 | 0.9 | 0.3
O=C(OCn1nnc2ccccc2c1=O)c1cn(-c2ccccc2)nc1-c1cccnc1 | 0.8 | 34.9 | 10.7 | 0.9 | 0.7
CCOC(=O)N1CCN(c2ncnc3c2[nH]c2ccc(OC)cc23)CC1 | 0.9 | 38.7 | 56.0* | 0.4 | 0.6
O=C(Nc1cc(C(F)(F)F)ccc1N1CCOCC1)c1c(F)c(F)c(F)c(F)c1F | 0.9 | -1.2 | 1.9 | 1 | 1
CCOCCCNS(=O)(=O)c1ccc(NC(=O)N2c3ccccc3Sc3ccccc32)cc1 | 1.4 | 92.2* | 46.1 | 0.5 | 0.1
CCC1(C)Cc2ccccc2-c2c1c(=O)n(-c1ccc(C)cc1)c1nnnn21 (stereo not drawn) | 1.1 | 1.1 | -22.5 | 1.2 | 1
COc1cc(NC(=O)c2cccs2)c(OC)cc1NC(=O)CCn1nnc2ccccc21 | 1 | 45.8 | 28.3 | 0.7 | 0.5
CCC(NC(=O)N(Cc1ccccc1)Cc1ccc2c(c1)OCO2)(C(F)(F)F)C(F)(F)F | 0.9 | 93.7* | 99.8* | 0 | 0.1

Bioassay records (PubChem)
